Rows were chosen to be rich in hits. Some 3.5% of all compounds tested hit in one or more screens of this group.
TEAD-YAP inh: TEAD-YAP interaction inhibition, primary screen, TEAD-YAP interaction inhibitor project, luminescence, HEK-TIYL cells; TEAD-Gal4/YAP UAS-luciferase luminescence; inhibition, % at 9.12 µM; 640,000 compounds, 1.4% hits; AID 1259422, 2018; in the data active means inhibition above about 32%
GPR151 activ: activators of human GPR151, primary screen, cell-based, PathHunter beta-arrestin, luminescence; activation, % at 11.2 µM; 650,000 compounds, 1% hits; PathHunter beta-arrestin GPR151 cells; AID 1508602, 2020; G-protein coupled receptor 151 (Homo sapiens), Q8TDV0; in the data active means activation above about 4.9%
MITF primary: MITF inhibitors, primary screen, biochemical, AlphaScreen, human; AID 1259374, 2018; 650,000 compounds, 0.91% hits; AlphaScreen MITF homodimerization, bead proximity signal; inhibition, % at 2.6 µM; Microphthalmia-associated transcription factor (Homo sapiens), O75030; in the data active means inhibition above about 50%
FBW7 act: FBW7 E3 ligase activators, primary screen, biochemical, AlphaScreen, human. F-box/WD repeat-containing protein 7 (Homo sapiens), Q969H0. AlphaScreen FBW7–phospho-cyclin E peptide binding, activator screen. normalized activity (activation), % at 26.1 µM. 650,000 compounds, 0.13% hits; in the data active means normalized activity above about 1.9%;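 further: purified mutant Fbw7 with reduced substrate affinity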
Target sequence (Q969H0 whole entry, looked up): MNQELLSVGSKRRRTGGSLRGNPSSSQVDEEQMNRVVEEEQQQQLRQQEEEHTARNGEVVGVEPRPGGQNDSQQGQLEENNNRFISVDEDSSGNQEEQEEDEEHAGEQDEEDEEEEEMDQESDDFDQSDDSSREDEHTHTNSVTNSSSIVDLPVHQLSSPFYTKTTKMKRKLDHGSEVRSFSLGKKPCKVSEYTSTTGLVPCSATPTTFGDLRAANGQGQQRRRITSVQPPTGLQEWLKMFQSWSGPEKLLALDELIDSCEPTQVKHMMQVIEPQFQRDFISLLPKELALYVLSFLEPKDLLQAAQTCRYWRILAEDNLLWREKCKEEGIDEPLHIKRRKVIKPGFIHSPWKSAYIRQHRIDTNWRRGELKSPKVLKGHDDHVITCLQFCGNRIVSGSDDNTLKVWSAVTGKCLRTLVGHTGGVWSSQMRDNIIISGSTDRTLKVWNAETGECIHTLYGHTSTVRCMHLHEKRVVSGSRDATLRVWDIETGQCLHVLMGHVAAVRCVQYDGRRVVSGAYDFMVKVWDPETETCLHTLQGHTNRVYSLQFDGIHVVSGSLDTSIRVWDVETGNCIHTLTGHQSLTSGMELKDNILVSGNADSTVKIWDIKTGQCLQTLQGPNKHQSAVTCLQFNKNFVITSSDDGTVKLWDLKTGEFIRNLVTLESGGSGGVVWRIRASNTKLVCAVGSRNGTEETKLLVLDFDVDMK
MITF confirm: MITF inhibitors, retest of hits, confirmation, biochemical, AlphaScreen, triplicate. shares compounds with MITF primary. inhibition, % at 2.6 µM. 4,700 compounds, 16% hits. AlphaScreen MITF homodimerization, biotin/His-MITF beads. AID 1259372, 2018;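 active means inhibition above a cutoff derived from the DMSO control wells, cut at about 28% in these data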;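 further: inhibitors lower the bead chemiluminescence by keeping MITF from dimerizing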
AS interf ctr: AlphaScreen optical interference compounds, counter-screen for MITF inhibitor project, biochemical, triplicate. shares compounds with MITF primary. LysRS AlphaScreen counterscreen, signal interference. inhibition, % at 2.6 µM. 4,700 compounds, 7.6% hits;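 active means inhibition above a cutoff derived from the DMSO control wells, cut at about 30% in these data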
Each line names hits and unclear results; the compound was inactive in the other large screens (follow-up assays come after a bar, where shown).

CC(=O)CC(O)(c1ccccc1)C(F)(F)C(F)F (configuration not stated)	none
CCOc1ccc(CN2CCN(Cc3cc(OC)c(O)c(OC)c3)CC2)cc1	MITF primary 56 | MITF confirm inactive | AS interf ctr inactive
CCOC(=O)COc1cccc(/C=C2\Oc3cc(OC)ccc3C2=O)c1	none
Clc1ccccc1CN1CCN(CC2CC=CCC2)CC1 (configuration not stated)	MITF primary 59.8 | MITF confirm inactive | AS interf ctr inactive
N#Cc1c2c(c(Cl)n3c1nc1ccccc13)CCC2	FBW7 act 1.9
CC(C)(C)n1ncc2c(=O)n(Cc3cccc(F)c3)cnc21	MITF primary 54.5 | MITF confirm inactive | AS interf ctr inactive
COc1cccc(CN2CCN(Cc3ccc(C(F)(F)F)cc3)CC2)c1	MITF primary 80.8 | MITF confirm inactive | AS interf ctr inactive
O=C(Cn1cc2c(n1)CCCC2)N1CCN(c2ccccc2)CC1	MITF primary 61 | MITF confirm inactive | AS interf ctr inactive
COCc1cc(CN2CCN3C(=O)[C@H](Cc4ccc(O)cc4)NC(=O)[C@H]3C2)ccc1OC	none
COc1ccc(CC(=O)Nc2nnc(SCC(=O)Nc3cccc(C)c3C)s2)cc1	none
CN1CCN(CC(=O)Nc2sc3c(c2C(N)=O)CCCC3)CC1	MITF primary 72 | MITF confirm inactive | AS interf ctr inactive
c1ccn2cc(CN3CCCCC3)nc2c1	MITF primary 82.1 | MITF confirm inactive | AS interf ctr inactive
O=c1cc(C(F)(F)C(F)F)oc2c1ccc1ccccc12	none
COC(=O)C1Sc2[nH]c(=O)sc2C(c2ccc(OC)cc2)C1C(=O)OC (configuration not stated)	MITF primary 52 | MITF confirm inactive | AS interf ctr inactive
CCOc1ccc(N2CCN(CC(=O)Nc3ccc(SC)cc3)C2=O)cc1	MITF primary 61.4 | MITF confirm inactive | AS interf ctr inactive
CN(C)CCNc1ncnc2sccc12	MITF primary 86.0 | MITF confirm inactive | AS interf ctr inactive
O=[N+]([O-])c1ccc(CN2CCN(c3ccc(Cl)cc3)CC2)o1	MITF primary 59 | MITF confirm inactive | AS interf ctr inactive
Cc1cccc(NC(=O)Cc2ccc3c(c2)OCO3)n1	none
Oc1c(C(c2cccnc2)N2CCOCC2)cc(Cl)c2cccnc12 (configuration not stated)	none
COc1ccccc1-n1c(SCC(=O)NNC=O)nnc1-c1ccc(C)cc1	MITF primary 84 | MITF confirm inactive | AS interf ctr inactive
COc1ccc(-c2nc(C(=O)Nc3cc(OC)c(OC)c(OC)c3)cs2)cc1	none
O=C(CNC(=O)c1ccccc1)OCc1ccc([N+](=O)[O-])cc1	none
O=C(Nc1ccccc1C(F)(F)F)c1ccc(NC(=O)c2ccco2)cc1	none
COC(=O)c1cccc(NC(=O)CCOc2ccccc2)c1	MITF primary 51.2 | MITF confirm inactive | AS interf ctr inactive
CN(C)CCOc1cccc(C(F)(F)F)c1	MITF primary 88 | MITF confirm inactive | AS interf ctr inactive
OCCNCCCCOc1cccc(Cl)c1Cl	none
CCOc1ccc(NC(=O)c2ccc3c(=O)n(-c4ccc(OC)cc4)c(=S)[nH]c3c2)cc1	none
CCCCNC(=O)CSc1nc(Nc2ccc(F)c(F)c2)c2ccccc2n1	none
OC(CNCCCn1ccnc1)COc1ccccc1 (configuration not stated)	MITF primary 75 | MITF confirm inactive | AS interf ctr inactive
CCOc1ccc(CN2CCC(N3CCN(C)CC3)CC2)cc1	MITF primary 70 | MITF confirm inactive | AS interf ctr inactive
COc1ccc(OC)c(CN2CCN(Cc3ccc(C(F)(F)F)cc3)CC2)c1	MITF primary 78.5 | MITF confirm inactive | AS interf ctr inactive
Cc1ccc(Cn2c(=N)n(CC(O)COc3ccc(Cl)cc3)c3ccccc32)cc1 (configuration not stated)	MITF primary 64 | MITF confirm inactive | AS interf ctr inactive
c1cnc(Nc2nccc(Nc3ccc(N4CCOCC4)cc3)n2)cn1	none
CC/C=C\C/C=C\C/C=C\C/C=C\C/C=C\C/C=C\CCC(=O)O[C@H](COCCCCCCCCCCCCCCCC)COP(=O)(O)OCC[N+](C)(C)C	none (no result: TEAD-YAP inh, FBW7 act)
Cc1sc(NC(=O)c2ccco2)c(C(c2cccnc2)N2CCOCC2)c1C (configuration not stated)	none
O=C1NC(=O)C(=Cc2ccccc2I)C(=O)N1	MITF primary 55.1 | MITF confirm inactive | AS interf ctr inactive
CCCCOc1ccc(C(=O)N/C(=C/c2ccc(N(C)C)cc2)C(=O)Nc2cc(Cl)cc(Cl)c2)cc1	none
C=CCn1c(COc2c(C)cccc2C)n[nH]c1=S	none
COc1ccc(C)cc1NC(=O)CNCCN1CCOCC1	MITF primary 87 | MITF confirm inactive | AS interf ctr inactive
COC(=O)c1c(NC(=O)CCN2CCN(C)CC2)sc2c1CCC2	MITF primary 90 | MITF confirm inactive | AS interf ctr inactive
OC(CNC1CCN(Cc2ccccc2)C1)COCc1ccccc1Cl (configuration not stated)	MITF primary 55 | MITF confirm inactive | AS interf ctr inactive
COc1ccc(/C=C/C(=O)Nc2ccccc2C)cc1OC	none
O=C(c1cn(-c2ccccc2)nc1C12CC3CC(CC(C3)C1)C2)N1CCOCC1	MITF primary 58.9 | MITF confirm inactive | AS interf ctr inactive
COc1ccccc1NC(=O)C1=C(C)NC(SCC(=O)Nc2cccc(C)c2C)=C(C#N)C1c1ccco1 (configuration not stated)	TEAD-YAP inh 32.2, MITF primary 56.1 | MITF confirm inactive | AS interf ctr inactive
CC(C)CN1CCN(Cc2nc3ccccc3n2C)CC1CCO (configuration not stated)	none
COc1ccc(OC)c(CN2CCN(C/C=C/c3ccccc3)CC2)c1	MITF primary 81 | MITF confirm inactive | AS interf ctr inactive
OCCNCCCCOc1ccc(Cl)c(Cl)c1	MITF primary 58 | MITF confirm inactive | AS interf ctr inactive
CCOc1cc(CN2CCN(Cc3cc(OC)ccc3OC)CC2)ccc1OC	MITF primary 57.7 | MITF confirm inactive | AS interf ctr inactive
CCOc1ccc(-n2c(SCC#N)nc3c(sc(=S)n3-c3ccccc3)c2=O)cc1	none
Cc1cc(C)n(CCCNCC(O)COc2ccc(C(=O)c3ccccc3)cc2)n1 (configuration not stated)	MITF primary 60 | MITF confirm inactive | AS interf ctr inactive
CCOc1ccc(C2Nc3ccccc3C(=O)N2c2ccc(F)c(Cl)c2)cc1 (configuration not stated)	none
Nc1ccc(C(=O)OCCCc2nc3cc4ccccc4cc3[nH]2)cc1	none
